RORg inh = blocks mouse ROR gamma transcriptional activity; P51450; Drosophila S2 Gal4-RORgamma UAS-luciferase reporter, 20 h; Potency, µM (titrated, usually from 53.6 µM), actives largely listed as inhibitors; hit rate 5.4% among 310,000; further: nearly all actives have a fitted effect of over 60% in size
Target sequence (P51450 whole entry, looked up, the tested form may be a part): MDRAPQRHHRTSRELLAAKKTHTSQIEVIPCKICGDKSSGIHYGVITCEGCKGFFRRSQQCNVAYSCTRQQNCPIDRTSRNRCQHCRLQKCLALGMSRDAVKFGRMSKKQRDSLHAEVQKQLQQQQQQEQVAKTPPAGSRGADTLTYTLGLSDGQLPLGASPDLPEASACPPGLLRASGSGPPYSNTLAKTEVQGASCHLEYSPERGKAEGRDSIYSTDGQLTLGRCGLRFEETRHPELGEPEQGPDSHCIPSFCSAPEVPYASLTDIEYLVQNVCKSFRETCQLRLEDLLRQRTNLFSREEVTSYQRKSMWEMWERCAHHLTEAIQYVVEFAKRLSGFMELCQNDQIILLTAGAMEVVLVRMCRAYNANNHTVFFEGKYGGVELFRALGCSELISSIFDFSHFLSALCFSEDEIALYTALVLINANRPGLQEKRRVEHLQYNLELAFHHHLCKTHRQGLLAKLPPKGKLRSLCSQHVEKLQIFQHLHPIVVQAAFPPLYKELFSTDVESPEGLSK
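Read-out: Photinus luciferase luminescence; inhibitors lower reporter signal. Insect Schneider cells with Gal4-ROR gamma fusion under metallothionein promoter, UAS reporter; 700 uM final copper sulfate induction, 20 hr, ambient temperature.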
VP16 counter = counter-screen for ROR gamma inhibitors: Gal4-VP16 reporter; Drosophila S2 Gal4-VP16 UAS-luciferase, luminescence, 20 h; Potency, µM (titrated, usually from 53.6 µM), most hits filed as inhibitors; hit rate 3.5% among 310,000; AID 2546;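 further: Gal4-VP16 expression switched on by copper sulfate through the metallothionein promoter; nearly all actives have a fitted effect of over 50% in size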
MCF10A rereplic = DNA re-replication induction in MCF 10a cells | Potency, µM (highest dose often 46.1 µM), hits mostly activators | MCF 10A DNA re-replication, Hoechst nuclear intensity, 48 h | AID 624296 | hit rate 2.9% among 350,000; further: nearly all actives have a fitted effect of over 50% in size
KB-3-1 cytotox = KB-3-1 parental cell cytotoxicity | AID 1347075 | KB-3-1 viability, CellTiter-Glo ATP luminescence, 72 h | Potency, µM (doses to about 46.1 µM), hits mostly cytotoxic | hit rate 1.4% among 400,000; further: nearly all actives have a fitted effect of over 60% in size
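KB-3-1 cells, DMEM (no phenol red) + 10% FBS; compound by pin transfer, 72 h, 37 °C. Readout: CellTiter-Glo luminescence after 10 min. Data normalized, curve-fitted.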
SW480 rerep = induces DNA re-replication in SW480 colon adenocarcinoma cells. SW480 DNA re-replication, Hoechst DNA content imaging, 48 h. Potency, µM (doses to about 46.1 µM), most hits filed as activators. hit rate 1.8% among 340,000. AID 624297; further: nearly all actives have a fitted effect of over 55% in size
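Cells (250 per well) received 23 nL compound or DMSO by pin tool and were kept 48 hr at 37 C, 5% CO2. Nuclei were then stained with Hoechst for 40 min and scanned for DNA content.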
KB-V1 cytotox = kills drug-selected multidrug resistant KB-V1 cells; KB-V1 MDR cells viability, CellTiter-Glo, 72 h; hit rate 3.4% among 400,000; Potency, µM (highest dose often 46.1 µM), most hits filed as cytotoxic; AID 1347076; further: nearly all actives have a fitted effect of over 60% in size
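Readout: CellTiter-Glo luminescence, 10 min after addition. Cells: KB-V1 MDR subline, 72 h at 37 degrees C with compound. Analysis: corrected, normalized data fitted to concentration-effect curves.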
Each line names hits and unclear results; the compound was inactive in the other large screens; ! = not active in a repeat. Hits are enriched below; roughly 10% of the tested compounds scored in any of these assays. The call rests on the fitted dose curve; in most records, active means well fitted curve in the direction sought with a large enough effect; inconclusive means small, poorly fitted or top-dose-only effect, or another doubt; inactive means no such curve, though single readings can be large; an effect the other way counts as inactive or inconclusive.

COC(=O)C1=C(c2cc3ccccc3s2)C[C@@H]2CC[C@H]1N2C(=O)N1CCCCC1	MCF10A rereplic 18µM, KB-3-1 cytotox 26µM, SW480 rerep inconclusive, KB-V1 cytotox inconclusive (no result: RORg inh, VP16 counter)
O=c1[nH]c2ccccc2n1C1CCN(C(c2nnnn2Cc2ccccc2)C2CC2)CC1 (stereo not drawn)	KB-V1 cytotox inconclusive (no result: RORg inh, VP16 counter, MCF10A rereplic, SW480 rerep)
COCCOC(=O)c1c(N)n(Cc2ccco2)c2nc3ccccc3nc12	none
COc1cc2c(cc1OC)C(C(=O)N(C)C1CCCCC1)C1CCCCN1C2=O (stereo not drawn)	MCF10A rereplic inconclusive, KB-V1 cytotox inconclusive
Cc1ccc(C(=O)N[C@@H](C)CN2C3=NC[C@@H](Cc4ccccc4)N3C[C@H]2Cc2ccc(O)cc2)cc1Br	KB-3-1 cytotox inconclusive
C=CC(=O)OCCO	MCF10A rereplic inconclusive
C=CC(=O)OCC(CO)(COC(=O)C=C)COC(=O)C=C	RORg inh 4.5µM, VP16 counter 5.6µM (no result: MCF10A rereplic, KB-3-1 cytotox, SW480 rerep, KB-V1 cytotox)
CCC1/C=C/C=CCC(C)C(O)[C@@](C)(O)C(=O)C(C)C(O)C(C)C(=O)C(C)C(O)C(C)C=CC(=O)O[C@H]2C(C)C(CC1)O[C@]1(CCC(C)C(CC(C)O)O1)C2C (stereo partly drawn)	RORg inh 0.0006µM, VP16 counter 50.1µM (no result: MCF10A rereplic, KB-3-1 cytotox, SW480 rerep, KB-V1 cytotox)
COc1ccc(C(=O)Oc2cccc3cccnc23)cc1S(=O)(=O)N1CCOCC1	RORg inh 2.5µM, VP16 counter 4.5µM, MCF10A rereplic inconclusive, SW480 rerep inconclusive
Cc1ccc(C(=O)N[C@@H](C)CN2C3=NC[C@H](Cc4ccccc4)N3C[C@H]2Cc2ccc(O)cc2)cc1Br	MCF10A rereplic inconclusive, KB-3-1 cytotox inconclusive, SW480 rerep 13µM
Cn1c(O)c(/C=N/Nc2ccccc2)c(=O)n(C)c1=O	MCF10A rereplic 6.5µM
O=NN(CCO)CCO	none (no result: MCF10A rereplic, KB-3-1 cytotox, SW480 rerep, KB-V1 cytotox)
CC(N)Cc1cn(Cc2ccccc2)c2ccccc12 (stereo not drawn)	MCF10A rereplic inconclusive, KB-3-1 cytotox 23.1µM, SW480 rerep inconclusive, KB-V1 cytotox inconclusive
c1cc2c(cc1C1OC[C@@H]3C(c4ccc5c(c4)OCO5)OCC13)OCO2 (stereo partly drawn)	none (no result: MCF10A rereplic, KB-3-1 cytotox, SW480 rerep, KB-V1 cytotox)
COc1cc(C2c3cc4c(cc3C(O)[C@H]3COC(=O)C23)OCO4)cc(OC)c1OC (stereo partly drawn)	RORg inh inconclusive (no result: MCF10A rereplic, KB-3-1 cytotox, SW480 rerep, KB-V1 cytotox)
C[C@H]1COC(=O)[C@H](Cc2ccc(F)cc2)CC/C=C/C[C@@H](CC(=O)N(CCO)Cc2ccccc2)C(=O)N1	MCF10A rereplic inconclusive (no result: RORg inh, VP16 counter)
COC(=O)C1=C(c2ccc(-c3ccccc3)c(F)c2)C[C@@H]2CC[C@H]1N2C(=O)N1CCOCC1	KB-3-1 cytotox 18µM (no result: RORg inh, VP16 counter)
COCCCNC(=O)c1c(N)n(Cc2ccco2)c2nc3ccccc3nc12	RORg inh inconclusive, MCF10A rereplic 12µM, SW480 rerep 9.2µM
O=c1[nH]c2ccccc2n1C1CCN(C(c2nnnn2C2CCCC2)C2CC2)CC1 (stereo not drawn)	none (no result: RORg inh, VP16 counter, MCF10A rereplic, SW480 rerep)
COc1cc2c(cc1O)C(CCc1ccc(Cl)cc1)N(C)CC2 (stereo not drawn)	none (no result: MCF10A rereplic, KB-3-1 cytotox, SW480 rerep, KB-V1 cytotox)
C[C@@H]1O[C@H](O[C@@H]2C=C3CC[C@H]4[C@@H](CC[C@]5(C)[C@@H](c6ccc(=O)oc6)CC[C@]45O)[C@@]3(C)CC2)[C@@H](O)[C@H](O)[C@@H]1O	SW480 rerep inconclusive (no result: KB-3-1 cytotox, KB-V1 cytotox)
C=CCn1cc(C=C2C(=O)NC(=O)NC2=O)c2ccccc21	none
CCCNC(=O)N1[C@H]2CC[C@@H]1C(C(=O)OC)=C(c1cc3ccccc3s1)C2	KB-3-1 cytotox inconclusive (no result: RORg inh, VP16 counter)
O=C(COC(=O)Cc1ccccc1)Nc1cc(S(=O)(=O)N2CCCCC2)ccc1Cl	none (no result: RORg inh, VP16 counter)
CCOC(=O)C1(CCOc2ccccc2)CCN(C2Cc3ccccc3C2)CC1	MCF10A rereplic 9.2µM, KB-3-1 cytotox inconclusive, KB-V1 cytotox inconclusive
CCOC(=O)[C@]12Cc3cc(C)ccc3[C@H]1N(C1CCCCC1)C(=O)c1ccccc12	KB-3-1 cytotox 1.64µM, KB-V1 cytotox 2.59µM (no result: RORg inh, VP16 counter, MCF10A rereplic, SW480 rerep)
